{
  "source": "PubChem BioAssay (EPA / NIEHS)",
  "note": "Calls of active or inactive are those of the source. The calls were made as follows: active = hit-call score of the fitted dose curve at least 0.9, where 1 is the maximum; inactive = score below 0.9.",
  "data": [
    {"target": "Transcription factor Sp1 (Homo sapiens) (UniProt P08047)", "sequence (P08047 whole entry, looked up)": "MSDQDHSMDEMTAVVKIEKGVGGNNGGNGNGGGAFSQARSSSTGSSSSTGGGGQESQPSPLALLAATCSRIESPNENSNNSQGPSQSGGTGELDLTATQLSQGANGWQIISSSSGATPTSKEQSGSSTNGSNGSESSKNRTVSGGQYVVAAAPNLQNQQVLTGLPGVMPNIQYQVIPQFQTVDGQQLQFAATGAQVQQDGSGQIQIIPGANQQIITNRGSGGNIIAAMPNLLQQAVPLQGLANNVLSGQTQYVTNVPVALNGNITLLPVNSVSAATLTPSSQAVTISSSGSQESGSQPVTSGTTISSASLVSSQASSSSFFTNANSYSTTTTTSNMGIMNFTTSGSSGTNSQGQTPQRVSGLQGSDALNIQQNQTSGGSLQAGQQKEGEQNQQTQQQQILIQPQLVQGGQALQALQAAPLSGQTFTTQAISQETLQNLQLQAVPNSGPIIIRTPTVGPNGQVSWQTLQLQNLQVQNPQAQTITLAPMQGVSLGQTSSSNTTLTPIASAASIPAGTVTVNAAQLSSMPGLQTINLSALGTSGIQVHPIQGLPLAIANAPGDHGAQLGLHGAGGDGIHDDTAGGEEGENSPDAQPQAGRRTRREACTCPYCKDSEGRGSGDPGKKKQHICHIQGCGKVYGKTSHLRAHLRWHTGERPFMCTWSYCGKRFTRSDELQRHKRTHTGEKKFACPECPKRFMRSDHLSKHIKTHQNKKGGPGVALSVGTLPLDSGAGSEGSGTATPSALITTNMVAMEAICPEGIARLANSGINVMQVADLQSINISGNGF", "experiment": "ATG_Sp1_CIS: Attagene CIS-FACTORIAL HepG2 Assay for human Specificity Protein 1 (Sp1) (AID 2282961)", "settings": "HepG2 Sp1 cis-reporter transcription, actives raise or lower the signal", "outline": "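Read-out: fluorescence of 6-FAM-labeled, HpaI-digested RT-PCR products separated by capillary electrophoresis. HepG2 cells carried transfected cis-element reporter units and were exposed to chemicals for 24 h; gain or loss of signal fitted relative to DMSO.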", "values": [
      {"smiles": "NC(N)=NC(N)=NCCc1ccccc1", "outcome": "inactive"},
      {"smiles": "CCC(=O)OC/C=C(\\C)CCC=C(C)C", "outcome": "inactive"},
      {"smiles": "C/C=C(\\C)C(=O)OC/C=C(\\C)CCC=C(C)C", "outcome": "inactive"},
      {"smiles": "S=c1[nH][nH]c(=S)s1", "outcome": "inactive"},
      {"smiles": "O=C1OC2(c3ccc(O)cc3Oc3cc(O)ccc32)c2ccccc21", "outcome": "inactive"},
      {"smiles": "CC(C)Cc1ccc(C(C)C(=O)O)cc1", "note": "(centres undefined)", "outcome": "inactive"},
      {"smiles": "CC1=CC(C)C(C=O)C(C)C1", "note": "(centres undefined) (tested in a mixture with another compound)", "outcome": "inactive"},
      {"smiles": "CC(C)(C)C1CCC(O)CC1", "note": "(centres undefined)", "outcome": "inactive"},
      {"smiles": "CCCCOC(=O)C(C)OC(=O)CCC", "note": "(centres undefined)", "outcome": "inactive"},
      {"smiles": "O=C(O)c1ccc(C(=O)O)c(C(=O)O)c1", "outcome": "inactive"},
      {"smiles": "O=S(=O)(O)CCCN1CCOCC1", "outcome": "inactive"},
      {"smiles": "CCO[Si](CCC#N)(OCC)OCC", "outcome": "inactive"},
      {"smiles": "C=C(C)C(=O)OCCC(C)OC(=O)C(=C)C", "note": "(centres undefined)", "outcome": "inactive"},
      {"smiles": "CC(=O)N(C)C", "outcome": "inactive"},
      {"smiles": "O=c1cc(-c2ccc(O)cc2)oc2cc(O)cc(O)c12", "outcome": "inactive"},
      {"smiles": "CC1=CC(O)CC(C)(C)C1", "note": "(centres undefined)", "outcome": "inactive"},
      {"smiles": "CCC(=O)OCC=Cc1ccccc1", "outcome": "inactive"},
      {"smiles": "CCCCC1CCCCC(=O)O1", "note": "(centres undefined)", "outcome": "inactive"},
      {"smiles": "CN(C)CCC=C1c2ccccc2CCc2ccccc21", "AC50": "45.3 µM (active)"},
      {"smiles": "CCOC(=O)COC(=O)c1ccccc1C(=O)OCC", "outcome": "inactive"},
      {"smiles": "O=C(O)CS", "outcome": "inactive"},
      {"smiles": "CC(C)(CO)CO", "outcome": "inactive"},
      {"smiles": "CCCCOCCOCCO", "outcome": "inactive"},
      {"smiles": "Brc1cc(Br)cc(Br)c1", "outcome": "inactive"},
      {"smiles": "CC(C)Cc1ccccc1", "outcome": "inactive"},
      {"smiles": "COc1ccc(OC)cc1", "outcome": "inactive"},
      {"smiles": "Nc1ccc(O)c(N)c1", "outcome": "inactive"},
      {"smiles": "CCCC1CCC(=O)CC1", "outcome": "inactive"},
      {"smiles": "N=C1N=C(N)c2ccccc21", "outcome": "inactive"}
    ]}
  ]
}
